# Test results published in the supplement of paper PMC12645437, “Orthogonal IMiD-Degron Pairs Induce Selective Protein Degradation in Cells” (ACS Chemical Biology, 2025).
# The full ranking holds about 8,300 sequences; the median of “log2 fold change of degron read counts, EGFP-low vs EGFP+ sorted cells (limma voom), compound-induced degradation” is about -1.1, and the highest 2% start at about 3.2. Only a selection was taken, and the highest values are over-represented in it overall.
# T1: CRBN, Q96SW2
# T1 chain: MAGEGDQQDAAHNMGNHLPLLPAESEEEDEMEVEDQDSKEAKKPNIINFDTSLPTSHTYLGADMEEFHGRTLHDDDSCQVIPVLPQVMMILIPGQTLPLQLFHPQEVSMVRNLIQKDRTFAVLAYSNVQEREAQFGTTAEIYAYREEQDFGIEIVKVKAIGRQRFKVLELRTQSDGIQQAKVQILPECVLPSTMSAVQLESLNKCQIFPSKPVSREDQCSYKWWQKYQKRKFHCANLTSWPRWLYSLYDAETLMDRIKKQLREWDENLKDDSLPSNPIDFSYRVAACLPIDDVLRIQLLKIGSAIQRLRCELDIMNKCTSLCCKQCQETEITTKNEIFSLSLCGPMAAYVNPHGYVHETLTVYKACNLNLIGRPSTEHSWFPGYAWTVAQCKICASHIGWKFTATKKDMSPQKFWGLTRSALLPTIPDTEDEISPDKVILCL
# Target: T1, CRBN, Q96SW2
# Assay: log2 fold change of degron read counts, EGFP-low vs EGFP+ sorted cells (limma voom), compound-induced degradation; higher = more compound-induced degradation of the degron-EGFP fusion; degrons are variants of IKZF1/3 zinc finger 2; compound dose not given here
# Conditions: Jurkat, 18 h
# [1] = compound: compound 19 (5-tert-butyl-thalidomide)
# [2] = compound: compound 22 (5-morpholino-thalidomide)
# [3] = compound: compound 33 (diphenyl IMiD analogue)
# 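Also: pooled lentiviral library of zinc finger degron-EGFP fusions in mCherry-positive Jurkat cells, FACS-sorted after compound exposure, with degron abundance counted by next-generation sequencing.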
Sequence,log2 fold change of degron read counts [1],log2 fold change of degron read counts [2],log2 fold change of degron read counts [3],log2 fold change of degron read counts (compound: thalidomide)
"LVCNQCGFKCTQKGNLLRHIKL [46L_47V_49N_50Q_52G_53F_54K_55C_67L_, Q9UKT9]",-2.22,-2.27,-2.4,-0.986
"FFCSVCGHHFTQKGNLLRHIKL [46F_47F_49S_50V_52G_53H_54H_55F_67L_, Q9UKT9]",-2.1,-2.74,-2.17,-1.83
"FCCNQCGHNFTQKGNLLRHIKL [46F_47C_49N_50Q_52G_53H_54N_55F_67L_, Q9UKT9]",-2.54,-3.15,-2.94,-2.37
"FHCPVCGAMFTQKGNLLRHIKL [46F_47H_49P_50V_52G_53A_54M_55F_67L_, Q9UKT9]",1.4,1.46,1.42,-0.0518
"FYCNQCGRRFTQKGNLLRHIKL [46F_47Y_49N_50Q_52G_53R_54R_55F_67L_, Q9UKT9]",-2.62,-2.54,-2.6,-2.29
"LFCPICGFVCTQKGNLLRHIKL [46L_47F_49P_50I_52G_53F_54V_55C_67L_, Q9UKT9]",3.02,2.99,1.66,1.45
"FLCNVCGAQFTQKGNLLRHIKL [46F_47L_49N_50V_52G_53A_54Q_55F_67L_, Q9UKT9]",-2.31,-2.24,-0.00793,-0.809
"FVCPVCGALFTQKGNLLRHIKL [46F_47V_49P_50V_52G_53A_54L_55F_67L_, Q9UKT9]",-1.75,0.353,1.26,0.951
"FRCPVCGARFTQKGNLLRHIKL [46F_47R_49P_50V_52G_53A_54R_55F_67L_, Q9UKT9]",-1.26,-1.08,-0.255,0.153
"FQCPVCGALFTQKGNLLRHIKL [46F_47Q_49P_50V_52G_53A_54L_55F_67L_, Q9UKT9]",-1.05,1.65,1.66,3.5
"FWCPVCGARFTQKGNLLRHIKL [46F_47W_49P_50V_52G_53A_54R_55F_67L_, Q9UKT9]",2.67,3.51,1.2,1.26
"FGCPVCGARFTQKGNLLRHIKL [46F_47G_49P_50V_52G_53A_54R_55F_67L_, Q9UKT9]",3.6,2.1,-0.116,1.03
"FTCPVCGARFTQKGNLLRHIKL [46F_47T_49P_50V_52G_53A_54R_55F_67L_, Q9UKT9]",0.934,2.59,1.76,2.95
"FKCPVCGARFTQKGNLLRHIKL [46F_47K_49P_50V_52G_53A_54R_55F_67L_, Q9UKT9]",-1.78,-2.92,-2.71,-1.48
"FCCPVCGADFTQKGNLLRHIKL [46F_47C_49P_50V_52G_53A_54D_55F_67L_, Q9UKT9]",0.844,0.509,1.45,0.741
"FVCPVCGADFTQKGNLLRHIKL [46F_47V_49P_50V_52G_53A_54D_55F_67L_, Q9UKT9]",-0.973,0.651,1,1.76
"FFCPVCGALFTQKGNLLRHIKL [46F_47F_49P_50V_52G_53A_54L_55F_67L_, Q9UKT9]",1.62,1.64,1.45,0.0806
"FLCPVCGARFTQKGNLLRHIKL [46F_47L_49P_50V_52G_53A_54R_55F_67L_, Q9UKT9]",-0.179,-0.342,0.651,1.68
"FQCPVCGADFTQKGNLLRHIKL [46F_47Q_49P_50V_52G_53A_54D_55F_67L_, Q9UKT9]",-0.246,1.22,2.37,3.4
